Results on 31 compounds are retold here after PubChem BioAssay (EPA / NIEHS).

The structures appear in SMILES notation. Results filed as inconclusive are left out. Calls of active or inactive are those of the source. How the source made its calls: active means hit-call score of the fitted dose curve at least 0.9, where 1 is the maximum; inconclusive means response in the unintended direction; inactive means score below 0.9.

Chain of Cytochrome P450 3A4 (Homo sapiens) (P08684 whole entry, looked up): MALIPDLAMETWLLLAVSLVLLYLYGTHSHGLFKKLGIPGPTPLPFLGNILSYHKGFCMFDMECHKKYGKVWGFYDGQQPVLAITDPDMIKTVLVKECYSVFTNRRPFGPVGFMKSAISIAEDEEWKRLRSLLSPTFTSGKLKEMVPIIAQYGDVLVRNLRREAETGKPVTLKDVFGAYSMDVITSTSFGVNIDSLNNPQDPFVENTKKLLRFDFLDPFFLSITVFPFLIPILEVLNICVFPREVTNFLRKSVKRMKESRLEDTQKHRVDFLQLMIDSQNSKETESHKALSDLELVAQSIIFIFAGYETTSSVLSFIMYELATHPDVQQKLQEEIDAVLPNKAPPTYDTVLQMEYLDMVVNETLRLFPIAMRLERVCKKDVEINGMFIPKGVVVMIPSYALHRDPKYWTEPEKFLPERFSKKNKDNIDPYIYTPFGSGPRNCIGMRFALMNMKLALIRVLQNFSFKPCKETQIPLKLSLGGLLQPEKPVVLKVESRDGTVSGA

Read-out in this assay: Cytochrome P450 3A4 (Homo sapiens) (UniProt P08684)
As to the kind of experiment: CLD_CYP3A4_6hr: CellzDirect (CLD) Gene Expression Assay for xenobiotic metabolism (CYP3A4) at 6 hours (AID 2283680). As to the method:
CLD_6hr is a cell-based, multiplexed-readout assay that uses hepatocyte, a human liver primary cell, with measurements taken at 6 hours after chemical dosing in a 96-well plate.CLD_CYP3A4_6hr is one of 16 assay component(s) measured or calculated from the CLD_6hr assay. It is designed to make measurements of mRNA induction, a form of inducible reporter, as detected with chemiluminescence signals by Quantitative Nuclease Protection Assay (qNPA) technology.Data from the assay component CLD_CYP3A4_6hr was analyzed at the endpoint, CLD_CYP3A4_6hr, in the positive analysis fitting direction relative to DMSO as the negative control and baseline of activity. Using a type of inducible reporter, gain-of-signal activity can be used to understand changes in the reporter gene as they relate to the gene CYP3A4. Furthermore, this assay endpoint can be referred to as a primary readout. To generalize the intended target to other relatable targets, this assay endpoint is annotated to the cyp intended target family, where subfamily is xenobiotic metabolism.
Human hepatocyte cultures were treated daily for two consecutive days with fresh dosing solutions containing appropriate concentrations of the 320 ToxCast chemicals (chemical identities were blinded to CellzDirect and other ToxCast collaborators), vehicle control (0.2% DMSO), and positive control inducers as summarized in Table 1. Due to the large number of treatment groups and chemicals examined, the ToxCast chemicals were divided into two groups (spanning two independent cultures of hepatocytes from separate donor preparations (Hu778: ToxCast plates 1 and 2; Hu776: ToxCast plates 3 and 4). Each preparation of human hepatocyte cultures was treated with respective vehicle control, medium only control, set of six positive controls/reference chemicals for the five hepatic receptor pathways, and a subset of eight of the ToxCast chemicals (indoxacarb, pyrithiobac-sodium, norflurazon, cyhalofop-butyl, methomyl, thiram, acetochlor, and propiconazole). These replicate data, coupled with internal replicates designed within the blinded ToxCast chemical library, provided additional data to evaluate interindividual differences between hepatocyte preparations and their potential impact on chemical profiles.Cell morphology and integrity were evaluated using phase-contrast microscopy as an indicator of hepatocyte cell health (Tyson & Green, 1987). Cultures for each treatment group (i.e., media, vehicle [0.2% DMSO], positive control inducers [multiple concentrations], and the ToxCast chemicals [multiple concentrations]) were observed and cell morphology was assessed relative to vehicle control cultures at each harvest time point (0, 6, 24, or 48 h). […] Images were evaluated at the conclusion of the study to assess changes in cell integrity and account for the effects of chemical exposure on uncharacteristic changes in concentration-dependent gene expression profiles. The results from these determinations of apparent cytotoxicity were annotated (yes/no) alongside the corresponding qNPA data for reference.At the conclusion of each treatment period, hepatocyte cultures (96-well) were washed with 1 volume of HBSS, lysed by addition of 25 ul ArrayPlate lysis buffer (HTG, Tucson, AZ), and 70 ul/well of Denaturation Oil, denatured by incubation at 95C for 10 min, and frozen at approximately -70C until analysis by nuclease protection assay (qNPA) (Roberts et al., 2007). For qNPA analysis, cell lysates were thawed at 50C for approximately 30 min, qNPA probes were added, and samples were incubated at 95C for 10 min to begin the detection process by denaturing the target RNA, dissociating the duplexes and secondary structure hybridization. At the conclusion of the hybridization period, S1 nuclease reagent was added to each sample to digest all nonprotected nucleotides at 50C for 60-90 min. […]
For the compound `CCOC(=O)NCCOc1ccc(Oc2ccccc2)cc1`, the compound was called inactive.
Still for that read-out and setting: with `CCNc1nc(N)nc(Cl)n1` the entry was “inactive”; with `CCCCC(CC)CN1C(=O)C2C3C=CC(C3)C2C1=O` (stereo unspecified), “inactive”; with `CCCCCCC(C)OC(=O)COc1nc(F)c(Cl)c(N)c1Cl` (stereo unspecified), “inactive”.
With `CCCCOC(=O)[C@@H](C)Oc1ccc(Oc2ccc(C(F)(F)F)cn2)cc1`, the call was inactive.
Take `CC(C)(C)[C@@H](O)[C@@H](Cc1ccc(Cl)cc1)n1cncn1`: the compound was classed as inactive.
For orientation: AC50 means the concentration giving half of the maximal activity seen. For the compound `CCN(Cc1c(F)cccc1Cl)c1c([N+](=O)[O-])cc(C(F)(F)F)cc1[N+](=O)[O-]`, the AC50 is 1900 nM (active).
Regarding `COC(=O)c1c(Cl)nn(C)c1S(=O)(=O)NC(=O)Nc1nc(OC)cc(OC)n1`, the compound was called inactive.
With `CC(C)(c1ccc(O)cc1)c1ccc(O)cc1`, the compound was called inactive.
Turning to `Cc1nn(C)c(Oc2ccccc2)c1C=NOCc1ccc(C(=O)OC(C)(C)C)cc1`, the compound was classed as inactive.
On to `CN(C)C(=O)Nc1ccc(Cl)c(Cl)c1`, for which the call was inactive.
With `COC(=O)c1cccc(C)c1S(=O)(=O)NC(=O)Nc1nc(OCC(F)(F)F)nc(N(C)C)n1`, the result was inactive.
Still for that read-out and setting: as for `COc1nc(C)nc(NC(=O)NS(=O)(=O)c2ccccc2OCCCl)n1`, the entry is “inactive”; as for `CCCCOC(=O)C(C)Oc1ccc(Oc2ccc(C(F)(F)F)cn2)cc1` (stereo unspecified), “inactive”; as for `CCCN(CCC)C(=O)SCC`, “inactive”.
On the same count and under the same terms, with `Oc1ccc(C(c2ccc(O)cc2)C(Cl)(Cl)Cl)cc1` the entry was “inactive”.
In the case of `S=C(S)NCCNC(=S)S.[Mn+2].[S-]C([S-])=NCCN=C([S-])[S-].[Zn+2]`, the AC50 was 3970 nM (active).
Regarding `COC(=O)CSc1cc(N=c2sc(=O)n3n2CCCC3)c(F)cc1Cl`, the AC50 was 1300 nM (active).
Consider `CCCN(CCC)c1c([N+](=O)[O-])cc(C(F)(F)F)c(N)c1[N+](=O)[O-]`, for which the compound was called inactive.
On the same count and under the same terms, as for `CC1(C)C(C=C(Cl)Cl)C1C(=O)OCc1cccc(Oc2ccccc2)c1` (stereo unspecified), the entry is “inactive”.
Turning to `O=C(O)C1(C(=O)Nc2ccc(Cl)cc2Cl)CC1`, the compound was classed as inactive.
Same read-out and setting: as for `CCCOC(=O)NCCCN(C)C`, the entry is “inactive”.
Same read-out and setting: with `CSC(=O)c1cccc2nnsc12` the entry was “inactive”.
On the same count and under the same terms, with `COc1c(Cl)ccc(Cl)c1C(=O)O` the entry was “inactive”.
`CCOC(=O)COc1cc(-n2ncc(C(F)(F)F)c(C)c2=O)c(F)cc1Cl`: the AC50 was 4730 nM (active).
Regarding `COC(=O)c1ccc(I)cc1S(=O)(=O)NC(=O)Nc1nc(C)nc(OC)n1`, the AC50 is 348 nM (active).
On to `CCOC(=O)C(C)Oc1ccc(Oc2cnc3cc(Cl)ccc3n2)cc1` (stereo unspecified), for which the compound was classed as inactive.
On to `CCCCC(CC)COC(=O)c1ccccc1C(=O)O` (stereo unspecified), for which the outcome was inactive.
`c1ccc(Nc2ccccc2)cc1`: the outcome was inactive.
Still for that read-out and setting: with `COCCO` the entry was “inactive”.
As for `CCCCCOC(=O)COc1cc(N2C(=O)C3=C(CCCC3)C2=O)c(F)cc1Cl`, the AC50 is 3780 nM (active).
